In assay [1] the target is Gonadotropin-releasing hormone receptor (Homo sapiens) (UniProt P30968). The assay is described as follows: Human gonadotropin-releasing hormone receptor (GnRHR) small molecule agonists, calcium flux assay in GnRHR-HEK293 cells (AID 1920063). Further: nearly all actives have a fitted effect of over 35% in size. The gist of the method: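 GnRHR-HEK293, 1500 cells/well, 18 h 37 C/5% CO2; Ca dye 1 h 37 C; cpd pinned (DMSO), agonist mode; kinetic FL 480/540, 3 min, 1 s reads; 15 conc, n=3.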
Gonadotropin-releasing hormone receptor (Homo sapiens), sequence (P30968 whole entry, looked up): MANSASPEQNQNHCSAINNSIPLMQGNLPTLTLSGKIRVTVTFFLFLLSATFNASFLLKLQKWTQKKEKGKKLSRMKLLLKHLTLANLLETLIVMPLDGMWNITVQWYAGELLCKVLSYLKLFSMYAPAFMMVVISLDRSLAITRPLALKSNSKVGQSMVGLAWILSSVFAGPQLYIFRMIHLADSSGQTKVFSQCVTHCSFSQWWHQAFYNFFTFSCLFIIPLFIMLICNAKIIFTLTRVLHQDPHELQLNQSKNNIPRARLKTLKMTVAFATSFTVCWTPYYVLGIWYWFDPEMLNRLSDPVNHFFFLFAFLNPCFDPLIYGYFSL
(In general: Calcium assays in cells follow changes in intracellular calcium, usually with a dye or a luminescent sensor.)

Assay [2] has as its target KiSS-1 receptor (Homo sapiens) (UniProt Q969F8). The experiment in a line: Human kisspeptin (KISS1R) small molecule agonists, calcium flux assay in KISS1R-HEK293 cells (AID 1920064; active means well fitted activation curve with a large enough effect in the repeat runs). The gist of the method:
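Stable human KISS1R HEK293 line; 18 h plating, 37 C/5% CO2; calcium dye 1 h 37 C; compound pin transfer; kinetic fluorescence Ex/Em 480/540, 3 min.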

Assay [3] can be described thus: G protein-coupled receptor (GPCR) small molecule agonists, calcium flux assay: HEK293 wild type cell line counter screen (AID 1920065). The gist of the method:
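Kinetic fluorescence at Ex/Em 480/540, recorded every second over 3 min, served as the read-out after compound addition. Each compound was tested at 15 concentrations in triplicate on cells pre-loaded with calcium dye for 1 h.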

Assay [4] can be described thus: p53 small molecule agonists, cell-based qHTS assay with human liver microsomes: qHTS cell viability counter screen (AID 1963579). Further: nearly all actives have a fitted effect of over 45% in size. The gist of the method: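 p53RE-bla cells (4,000/well) were pre-incubated 5 h at 37 C, then given compounds in DMSO plus human liver microsomes (0.5 mg/mL final) and NADPH (0.5 mg/mL final) for 16 h at 37 C. Viability was read by CellTiter-Glo luminescence.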

A short description of assay [5]: p53 small molecule agonists, cell-based qHTS assay with rat liver microsomes: qHTS cell viability counter screen (AID 1963580). Further: nearly all actives have a fitted effect of over 45% in size. The gist of the method: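 In HCT-116 cells carrying a p53 response element-bla reporter, compounds were metabolically activated in situ by rat liver microsomes with NADPH over 16 h. Cell ATP content then served as the cytotoxicity measure.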
(In general: In qHTS, concentration-response curves come from the screen itself.)

A short description of assay [6]: p53 small molecule agonists, cell-based qHTS assay: qHTS cell viability counter screen (AID 1963581). Further: nearly all actives have a fitted effect of over 45% in size. In a few lines:
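HCT-116 p53RE-bla cells, 4,000/well, plated 5 h before compound pin transfer; 16 h at 37 C; bla substrate 2 h RT; then CellTiter-Glo, 30 min RT, luminescence.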

For assay [7], the target named is 5-hydroxytryptamine receptor 2A (Homo sapiens) (UniProt P28223). The assay is described as follows: 5-hydroxytryptamine receptor 2A (HTR2A) small molecule antagonists, cell-based qHTS assay (AID 1963586). Further: nearly all actives have a fitted effect of over 45% in size. Further: potency means the concentration at half of the fitted maximal effect. The gist of the method: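 Antagonist-mode intracellular calcium assay: DOI (4 nM) added after 5 min compound pre-incubation at room temperature to dye-loaded HTR2A-CHO cells. Fluorescence followed for 3 min, sampled every second.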
5-hydroxytryptamine receptor 2A (Homo sapiens), sequence (P28223 whole entry, looked up): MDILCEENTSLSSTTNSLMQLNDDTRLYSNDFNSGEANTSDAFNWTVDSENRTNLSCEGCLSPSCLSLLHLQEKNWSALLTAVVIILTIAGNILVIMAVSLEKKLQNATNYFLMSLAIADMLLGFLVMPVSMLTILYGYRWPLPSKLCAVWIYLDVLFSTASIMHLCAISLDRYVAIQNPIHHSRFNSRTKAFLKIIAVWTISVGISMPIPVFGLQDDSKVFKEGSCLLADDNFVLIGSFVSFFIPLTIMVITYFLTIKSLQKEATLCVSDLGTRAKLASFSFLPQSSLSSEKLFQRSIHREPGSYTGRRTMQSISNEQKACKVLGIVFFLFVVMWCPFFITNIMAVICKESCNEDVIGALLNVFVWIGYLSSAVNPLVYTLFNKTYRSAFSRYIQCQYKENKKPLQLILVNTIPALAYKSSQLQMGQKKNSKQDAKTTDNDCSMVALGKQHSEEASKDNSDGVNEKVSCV

Assay [8] has the same target. The experiment in a line: 5-hydroxytryptamine receptor 2A (HTR2A) small molecule agonists, cell-based qHTS assay (AID 1963587). Further: nearly all actives have a fitted effect of over 30% in size. Further: potency means the concentration at half of the fitted maximal effect. The gist of the method:
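HTR2A-CHO cells, plated 18 h at 37 C/5% CO2, dye-loaded 1 h at 37 C; compounds in DMSO added by pin tool (agonist mode). Intracellular calcium flux read as kinetic fluorescence on FDSS over 2 min at 1 s intervals.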

The target of assay [9] is Muscarinic acetylcholine receptor M1 (Homo sapiens) (UniProt P11229). The experiment in a line: Cholinergic receptor muscarinic 1 (CHRM1) small molecule antagonists, cell-based qHTS assay (AID 1963588). Further: nearly all actives have a fitted effect of over 40% in size. In a few lines: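 CHRM1-CHO calcium-flux assay, antagonist mode. Cells were seeded 18 h, dye-loaded 1 h at 37 C and given compound for 5 min at RT, then acetylcholine was added at 50nM. FDSS fluorescence was read 3 min; 15 concentrations, three runs.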
Muscarinic acetylcholine receptor M1 (Homo sapiens), sequence (P11229 whole entry, looked up): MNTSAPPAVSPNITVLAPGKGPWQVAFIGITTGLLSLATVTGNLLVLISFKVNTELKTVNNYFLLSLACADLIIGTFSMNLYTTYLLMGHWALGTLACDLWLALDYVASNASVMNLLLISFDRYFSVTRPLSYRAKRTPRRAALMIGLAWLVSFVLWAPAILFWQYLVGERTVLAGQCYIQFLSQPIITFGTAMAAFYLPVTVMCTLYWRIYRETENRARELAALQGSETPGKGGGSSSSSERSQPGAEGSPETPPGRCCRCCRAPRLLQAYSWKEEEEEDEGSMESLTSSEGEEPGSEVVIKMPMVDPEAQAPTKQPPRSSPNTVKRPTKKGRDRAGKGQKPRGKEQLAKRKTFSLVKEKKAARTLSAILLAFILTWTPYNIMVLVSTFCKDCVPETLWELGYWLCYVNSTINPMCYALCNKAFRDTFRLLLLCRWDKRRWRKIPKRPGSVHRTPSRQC

For assay [10] the target is unchanged. The assay is described as follows: Cholinergic receptor muscarinic 1 (CHRM1) small molecule agonists, cell-based qHTS assay (AID 1963589). Further: nearly all actives have a fitted effect of over 35% in size. The gist of the method:
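Human M1 in stable CHO line; 18 h plating, 1 h dye load 37 C; cpd added (agonist mode); Ca2+ fluorescence kinetic read, 1 s intervals; 15 conc, 3 runs.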

A short description of assay [11]: cAMP Responsive Elements (CRE) small molecule agonists, cell-based qHTS assay (AID 1963590). In a few lines:
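HEK 293T CRE-bla, 2,000 cells/well, 18 h preincubation 37 C/5% CO2; cpds (DMSO) pinned, 3 h; LiveBLAzer B/G FRET substrate, 2 h RT.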

For assay [12], the target named is Beta-2 adrenergic receptor (Homo sapiens) (UniProt P07550). The experiment in a line: Adrenergic beta2 receptor (ADRB2) small molecule antagonists, cell-based qHTS assay (AID 1963592). Further: series mostly up to about 92 µM; nearly all actives have a fitted effect of over 50% in size. In a few lines:
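Cells (CHO, stable ADRB2 overexpression) incubated 18-20hr at 37C; compounds added from DMSO; agonist mix (1nM isoproterenol, 100uM IBMX, 25uM Ro-20-1724) added; 0.5hr RT; d2-cAMP and anti-cAMP-cryptate added; 1hr RT; 665/615 nm read.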

Assay [13] shares this target. The experiment in a line: Adrenergic beta2 receptor (ADRB2) small molecule agonists, cell-based qHTS assay (AID 1963593).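 Further: CHO cells stably overexpressing human ADRB2.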 The gist of the method: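 CHO cells stably over-expressing ADRB2 were plated overnight at 37C, then dosed with compounds plus a stimulation mix containing 100uM IBMX and 25uM Ro-20-1724 for 0.5hr at room temperature. cAMP was measured by HTRF competition, 1hr.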

Assay [14] addresses D(2) dopamine receptor (Homo sapiens) (UniProt P14416). The experiment in a line: Dopamine D2 receptor (DRD2) small molecule agonists, cell-based qHTS assay (AID 1963594). Further: nearly all actives have a fitted effect of over 35% in size. In a few lines:
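HEK293 cells stably expressing DRD2 were cultured 24 h at 37 C, then given Ro20-1724 (0.1 mM final) and compounds for 10 min at room temperature. NKH477 (200nM) was then added for 30 min. cAMP was read by HTRF.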

For assay [15] the target is unchanged. The experiment in a line: Dopamine D2 receptor (DRD2) small molecule antagonists, cell-based qHTS assay (AID 1963595; active means well fitted inhibition curve with a large enough effect in the signal ratio in the repeat runs, with a control signal flat; the % refers to the signal ratio). In a few lines: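 Antagonist mode in DRD2-HEK293 cells: after compound addition with 0.1 mM Ro20-1724, cells received quinpirole (12 nM) and NKH477 (200 nM) for 30 min at room temperature; HTRF cAMP read after 1 h detection.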
A short description of assay [16]: p53 small molecule agonists, cell-based qHTS assay with rat liver microsomes (AID 1963578). In a few lines: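 p53RE-bla cells were exposed to compounds together with rat liver microsomes (0.5 mg/mL final) and NADPH (0.5 mg/mL final) for 16 h at 37 C, then read by LiveBLAzer beta-lactamase fluorescence after 2 h at room temperature.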
A short description of assay [17]: p53 small molecule agonists, cell-based qHTS assay (AID 1963582; active means well fitted activation curve with a large enough effect in the signal ratio in the repeat runs, not every such curve was filed as active; the % refers to the signal ratio). In a few lines:
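Reporter line: p53RE-bla. Pre-incubation 5 h, 37 C, 5% CO2; compound (DMSO, pin tool) 16 h, 37 C; B/G FRET substrate 2 h RT; fluorescence intensity read.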

Assay [18] can be described thus: cAMP Responsive Elements (CRE) small molecule antagonists, cell-based qHTS assay (AID 1963591; active means well fitted inhibition curve with a large enough effect in the signal ratio in the repeat runs, not every such curve was filed as active; the % refers to the signal ratio). The gist of the method:
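Beta-lactamase reporter read by FRET substrate (LiveBLAzer B/G) after 2 h at room temperature. CRE-bla HEK293T cells had received compound plus 0.25 uM (final) NKH477 for 3 h at 37 °C.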

The nature of assay [19]: p53 small molecule agonists, cell-based qHTS assay with human liver microsomes (AID 1963577). In a few lines: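 p53RE-bla reporter cells were pre-incubated 5 h at 37 C, then treated with compounds plus human liver microsomes (0.5 mg/mL final) and NADPH (0.5 mg/mL final) for 16 h at 37 C. Beta-lactamase activity was read by LiveBLAzer fluorescence after 2 h at room temperature.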

Inconclusive results are not listed. The source made the active and inactive calls. Unless noted, the call rests on the fitted dose curve. Square brackets hold non-standard residues; d marks the D form. Peptide text beside a SMILES is read from it. pGlu = O=C1CC[C@@H](C(=O)O)N1

The record followed here is PubChem BioAssay (Tox21).

Beta-2 adrenergic receptor (Homo sapiens), sequence (P07550 whole entry, looked up): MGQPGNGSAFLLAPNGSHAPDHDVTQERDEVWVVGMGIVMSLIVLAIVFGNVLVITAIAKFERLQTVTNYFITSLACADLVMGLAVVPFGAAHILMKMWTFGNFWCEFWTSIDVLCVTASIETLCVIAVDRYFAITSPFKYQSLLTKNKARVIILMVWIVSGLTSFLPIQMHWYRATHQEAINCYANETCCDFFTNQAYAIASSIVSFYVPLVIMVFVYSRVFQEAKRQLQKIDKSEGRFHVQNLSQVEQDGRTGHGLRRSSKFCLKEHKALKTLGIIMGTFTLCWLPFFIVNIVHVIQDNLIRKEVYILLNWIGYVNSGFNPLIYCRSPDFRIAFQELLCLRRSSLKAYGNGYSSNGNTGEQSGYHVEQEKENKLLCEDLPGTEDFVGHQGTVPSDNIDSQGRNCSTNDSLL
KiSS-1 receptor (Homo sapiens), sequence (Q969F8 whole entry, looked up): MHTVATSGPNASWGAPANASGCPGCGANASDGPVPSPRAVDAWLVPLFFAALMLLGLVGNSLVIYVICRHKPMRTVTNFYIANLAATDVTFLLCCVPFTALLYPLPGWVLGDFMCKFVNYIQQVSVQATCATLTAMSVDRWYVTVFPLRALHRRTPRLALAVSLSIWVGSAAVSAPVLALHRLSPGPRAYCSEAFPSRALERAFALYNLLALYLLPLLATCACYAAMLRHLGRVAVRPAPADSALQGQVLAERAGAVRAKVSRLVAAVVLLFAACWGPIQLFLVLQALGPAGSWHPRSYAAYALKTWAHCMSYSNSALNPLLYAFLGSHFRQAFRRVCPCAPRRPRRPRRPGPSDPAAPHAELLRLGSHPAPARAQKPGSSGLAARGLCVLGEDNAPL
D(2) dopamine receptor (Homo sapiens), sequence (P14416 whole entry, looked up): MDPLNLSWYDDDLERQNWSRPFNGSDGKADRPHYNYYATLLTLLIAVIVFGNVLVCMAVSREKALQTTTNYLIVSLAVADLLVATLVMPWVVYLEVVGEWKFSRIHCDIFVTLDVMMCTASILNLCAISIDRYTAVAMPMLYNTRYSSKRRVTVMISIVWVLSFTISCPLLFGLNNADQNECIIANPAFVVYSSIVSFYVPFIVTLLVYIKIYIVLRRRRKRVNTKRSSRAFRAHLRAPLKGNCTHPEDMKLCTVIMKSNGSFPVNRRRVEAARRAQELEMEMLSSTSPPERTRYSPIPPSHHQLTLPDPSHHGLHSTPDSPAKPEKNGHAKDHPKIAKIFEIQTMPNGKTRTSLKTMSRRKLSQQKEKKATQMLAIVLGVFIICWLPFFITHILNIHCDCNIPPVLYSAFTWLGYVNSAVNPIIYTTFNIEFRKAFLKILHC

As to `CCCN(CCC)c1c([N+](=O)[O-])cc(C(F)(F)F)cc1[N+](=O)[O-]`, the Potency entry in assay [1], in [2], in [3], in assay [4], in assay [5] and in assay [6] was “inactive” throughout. In addition, the Potency entry in [7], in assay [8], in assay [9], in assay [10], in assay [11] and in assay [12] was “inactive” in each case. The Potency entry in [13], in assay [14] and in assay [15] was “inactive” in each case.

In the case of `CC(c1ccc(O)cc1)(c1ccc(O)cc1)c1ccc(O)cc1`, the Potency entry in assay [1], in assay [3], in [16], in assay [4], in assay [5] and in assay [9] was “inactive” in each case. Besides, the Potency entry in assay [10], in assay [12], in [13], in assay [14] and in assay [15] was “inactive” in each case. The Potency in assay [7] was 23.7 µM (active); in assay [8], 49 µM (active).

Take `O=[N+]([O-])O.O=[N+]([O-])O.[Cd]`: the Potency result in assay [1], in [2], in assay [3], in assay [4], in assay [5] and in assay [6] was “inactive” each time. Besides, the Potency result in assay [10], in assay [11], in assay [12] and in [14] was “inactive” throughout. Moreover, the Potency in assay [8] was 38.9 µM (active).

Turning to `O=C1Nc2ccc(Cl)cc2C(c2ccccc2)=NC1O` (stereo not drawn), the Potency entry in [1], in [2], in [3], in assay [6], in assay [17] and in assay [7] was “inactive” throughout. Further, the Potency entry in assay [8], in assay [9], in assay [10], in [11], in [12] and in [13] was “inactive” in each case. The Potency result in assay [14] and in assay [15] was “inactive” each time.

Take `CCOP(=S)(OCC)SCCS(=O)(=O)CC`: the Potency entry in [2], in assay [3], in assay [4], in assay [5], in assay [6] and in [17] was “inactive” each time. The Potency result in assay [8], in [9], in assay [10], in assay [11], in assay [18] and in [12] was “inactive” throughout. The Potency result in assay [14] and in assay [15] was “inactive” in each case.

Turning to `O=S(=O)(NS(=O)(=O)C(F)(F)F)C(F)(F)F`, the Potency result in assay [1], in assay [2], in [3], in assay [4], in assay [5] and in [6] was “inactive” in each case. The Potency entry in [7], in [8], in assay [9], in assay [12], in [13] and in assay [14] was “inactive” each time. Besides, in [15], the Potency result was “inactive”.

Regarding `CCNC(=O)[C@@H]1CCCN1C(=O)[C@H](CCCN=C(N)N)NC(=O)[C@H](CC(C)C)NC(=O)CNC(=O)[C@H](Cc1ccc(O)cc1)NC(=O)[C@H](CO)NC(=O)[C@H](Cc1c[nH]c2ccccc12)NC(=O)[C@H](Cc1cnc[nH]1)NC(=O)[C@@H]1CCC(=O)N1` ([pGlu]HWSYGLRP-NHEt), the Potency entry in assay [7], in assay [8], in [9] and in assay [10] was “inactive” each time.

As to `CCC(C)c1cc(C(C)(C)C)cc(-n2nc3ccccc3n2)c1O` (stereo not drawn), the Potency entry in assay [1], in assay [3], in [19], in [16], in [4] and in assay [17] was “inactive” each time. Moreover, the Potency result in assay [7], in assay [8], in assay [9], in assay [10], in assay [18] and in [12] was “inactive” in each case. Besides, the Potency entry in assay [14] and in assay [15] was “inactive” in each case.
